Our source for the growth values is PubChem BioAssay (NCI).

“And” between values parts separate entries of the source, which are not always exact repeats. Equal entries are not always repeated. About 83,000 compounds went through this panel and 20% of them were active in at least one assay; those are over-represented in the sample as a whole.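 Percent growth is the endpoint: 0 to 100 indicates growth inhibition (40 means 60% inhibition), 0 means no net growth, and negative values indicate cell death.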 The source made the active and inactive calls. How the source made its calls: active means growth percent below 10; inactive means the rest.

Holding throughout (test): NCI-60 one-dose screen, 48 h (100 = growth as untreated, 0 = no growth, -100 = all killed)
The test system of assay [1] is NCI-H226 lung. As to conditions: 10 µM.
Assay [2] concerns NCI-H322M lung. As to conditions: 10 µM.
Assay [3] has as its system HOP-62 NSCLC. As to conditions: 10 µM.
For assay [4], the system named is NCI-H460 lung. As to conditions: 10 µM.
Assay [5] concerns A549/ATCC NSCLC. Particulars: 10 µM.
Assay [6] relates to COLO 205 colon. As to conditions: 10 µM.
The test system of assay [7] is DU-145 prostate. As to conditions: 10 µM.
Assay [8] concerns SF-268 CNS. Particulars: 10 µM.
The test system of assay [9] is SF-295 CNS. Particulars: 10 µM.
The test system of assay [10] is SF-539 CNS. As to conditions: 10 µM.
Assay [11] has as its system HCT-15 colon. As to conditions: 10 µM.
Assay [12] deals with HT29 colon. Particulars: 10 µM.
Assay [13] concerns SNB-75 CNS. Particulars: 10 µM.
The subject of assay [14] is SNB-19 CNS. Particulars: 10 µM.
The test system of assay [15] is U251 CNS. As to conditions: 10 µM.
Assay [16] has as its system PC-3 prostate. As to conditions: 10 µM.
The test system of assay [17] is EKVX NSCLC. Particulars: 10 µM.
For assay [18], the system named is UO-31 renal. As to conditions: 10 µM.
The subject of assay [19] is ACHN renal. As to conditions: 10 µM.
Assay [20] relates to HL-60(TB) leukemia. As to conditions: 10 µM unless noted.

As to `CC1=C2C(=O)[C@](C)(CO)C=C2C(=O)[C@](C)(O)C12CC2`, the growth in [1] is 74.7% (inactive); in [2], 61.6% (inactive); in assay [3], 22% (inactive); in [4], 5.34% (active); in assay [5], 13.2% (inactive); in [6], -12.1% (active). Besides, the growth is 7.23% (active) in [7]; 10.5% (inactive) in assay [8]; 6.45% (active) in assay [9]; 4.6% (active) in assay [10]; -9.55% (active) in assay [11]; 2.57% (active) in assay [12]. The growth in assay [13] was 38.9% (inactive); in [14] it was 60.2% (inactive); in assay [15] it was 8.4% (active); in [16], 21.6% (inactive); in [17] it was 64.7% (inactive); in [18] it was -20.7% (active). In addition, the growth was -21.9% (active) in assay [19] and -21.6% (active) in assay [20].
With `CC1=C(CCC=NNC(N)=O)C2=C(C)C3(CC3)[C@@](C)(O)C(=O)C2=C1`, the growth was -41.6% (active) in assay [1]; -16.2% (active) in assay [2]; -55.2% (active) in [3]; -29.2% (active) in [4]; 4.54% (active) in [5]; -86.4% (active) in assay [6]. The growth is -9.85% (active) in assay [7]; -17.8% (active) in [8]; -6.5% (active) in assay [9]; -58.5% (active) in assay [10]; -16.6% (active) in [11]; -9.67% (active) in assay [12]. The growth is -63.9% (active) in assay [13]; 3.45% (active) in [14]; 4.6% (active) in [15]; 1.22% (active) in assay [16]; -12.8% (active) in assay [17]; -29.1% (active) in assay [18]. Further, the growth in assay [19] was -10.3% (active); in [20], 5.99% (active).
In the case of `C/C=C/CC(C)C(O)[C@H](NC(=O)[C@@H]1CCCN1C(=O)C(C)(C)NC(=O)CCCCCCCCC)C(=O)NC(C)(C)C(=O)N[C@@H](CCC(N)=O)C(=O)N[C@H](CCC(N)=O)C(=O)NC(C)(C)C(=O)NC(C)(C)C(=O)N[C@@H](CCC(N)=O)C(=O)N[C@H](CC(C)C)C(=O)N[C@H](CO)CC(C)C` (some centres undefined), the growth was 24.6% (inactive) and -36.3% (active) in assay [1]; 39.9% (inactive) and -7.7% (active) in assay [2]; 20.7% (inactive) and -41.7% (active) in assay [3]; 17.1% (inactive) and -70% (active) in assay [4]; 49.3% (inactive) and 26.3% (inactive) in assay [5]; -82.7% (active) and -41.1% (active) in [6]. Also, the growth is -71% (active) and -43.1% (active) in assay [7]; -14.2% (active) and -46.2% (active) in [8]; -20.9% (active) and -75.3% (active) in assay [9]; -33.1% (active) and -100% (active) in assay [10]; 4.12% (active) and 4.44% (active) in [11]; 4.29% (active) and 5.04% (active) in assay [12]. Moreover, the growth in [13] is -15.2% (active) and -83.2% (active); in assay [14] it was 14.5% (inactive) and -95.4% (active); in [15], 0.668% (active) and -89.7% (active); in assay [16], 15.8% (inactive) and -29.7% (active); in assay [17] it was 22.6% (inactive) and -41.8% (active); in assay [18], 39.7% (inactive) and -38.5% (active). Also, in [19], the growth was 43.7% (inactive) and -32% (active).
As for `C[C@@H]1CCC/C=C/[C@H]2C[C@@H](O)C[C@@H]2[C@@H](O)/C=C/C(=O)O1`, the growth is 7.32% (active) in assay [1]; 6.35% (active) in assay [2]; 1.72% (active) in [3]; 18.2% (inactive) in assay [4]; 16.1% (inactive) in assay [5]; -84.3% (active) in [6]. For the same molecule, the growth was 28.4% (inactive) in assay [7]; 17.6% (inactive) in [8]; 21.6% (inactive) in [9]; 31.7% (inactive) in [10]; 11.2% (inactive) in assay [11]; 0.531% (active) in assay [12]. The growth is 47% (inactive) in [13]; 30.2% (inactive) in [14]; 17.6% (inactive) in assay [15]; 19.5% (inactive) in [16]; 11.5% (inactive) in assay [17]; 6.57% (active) in assay [18]. For the same molecule, the growth is 9.31% (active) in assay [19] and -22.7% (active) in assay [20].
For `CC1=C2C(=C[C@@](C)(COC(=O)c3ccc(S(=O)(=O)F)cc3)[C@@H]2OC(=O)c2ccc(S(=O)(=O)F)cc2)C(=O)[C@](C)(O)C12CC2`, the growth in assay [1] was -6.08% (active); in [2], 9.18% (active); in assay [3], -20.3% (active); in [4] it was 0.279% (active); in assay [5], 2.93% (active); in [6], -78.1% (active). Also, the growth in assay [7] is 5.79% (active); in assay [8], 2.06% (active); in assay [9] it was 1.3% (active); in [10], -4.86% (active); in assay [11] it was 0.515% (active); in assay [12], 2.13% (active). In addition, the growth was -8.24% (active) in assay [13]; 21.5% (inactive) in [14]; -21.5% (active) in assay [15]; 16.2% (inactive) in [16]; 23.6% (inactive) in [17]; -13.7% (active) in assay [18]. In addition, the results for the growth in [19] and in assay [20] were -15.8% (active) and 8.8% (active), respectively.
For `COC1[C@@H]2C[C@H]3C(C)(C)O[C@@](C/C=C(/C)C(=O)O)(C2=O)[C@]32Oc3c(CC=C(C)C)c4c(c(O)c3C(=O)[C@H]12)C=CC(C)(C)O4` (some centres undefined), the growth in [1] is 23% (inactive); in [2], -67% (active); in assay [3] it was -24.8% (active); in assay [4], -55.6% (active); in [5] it was -20.3% (active); in assay [6] it was -72.1% (active). Besides, the growth is -97.2% (active) in assay [7]; -45.5% (active) in assay [8]; -55.2% (active) in [9]; -23% (active) in [10]; -43.1% (active) in assay [11]; -33.3% (active) in assay [12]. The growth is -24.3% (active) in assay [13]; -69.5% (active) in assay [14]; -91.1% (active) in assay [15]; -18.4% (active) in assay [16]; -46.5% (active) in [17]; -69.6% (active) in assay [18]. Further, the growth is -71% (active) in [19] and -29.8% (active) in assay [20].
